The supplement of paper PMC10849652
Targets with a hit are over-represented here; the source holds about 7,900 in all. About 0.6% of all pairs of compound and target were hits.

The targets below were run with CC(C)(O)CC(=O)NCCn1ccc2ncnc(Nc3ccc(Oc4cccc(C(F)(F)F)c4)c(Cl)c3)c21 (assay: log2 fold change, soluble protein after heating vs DMSO (PISA); higher = thermal stabilisation; K562 cells, 10 uM, 30 min; active = over 0.2 and 3.5 SD of the protein, either way, in both replicates (recomputed)).
Summary of the method: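 K562 cells at 2×10^6 cells/mL were treated for 30 min with 10 μM compound, and aliquots were heated for 3 min over 48°C-58°C before pooling. Extraction used PBS with 0.5% NP-40 at 4°C, and soluble protein was the supernatant after 21,000xg for 90 min, measured by TMTpro 16plex LC-MS/MS with channel sums equalised. Thermal stability values, relative to control samples and from duplicates, are log2 fold changes.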

Chain of UniProt Q03468 (Q03468 whole entry, looked up): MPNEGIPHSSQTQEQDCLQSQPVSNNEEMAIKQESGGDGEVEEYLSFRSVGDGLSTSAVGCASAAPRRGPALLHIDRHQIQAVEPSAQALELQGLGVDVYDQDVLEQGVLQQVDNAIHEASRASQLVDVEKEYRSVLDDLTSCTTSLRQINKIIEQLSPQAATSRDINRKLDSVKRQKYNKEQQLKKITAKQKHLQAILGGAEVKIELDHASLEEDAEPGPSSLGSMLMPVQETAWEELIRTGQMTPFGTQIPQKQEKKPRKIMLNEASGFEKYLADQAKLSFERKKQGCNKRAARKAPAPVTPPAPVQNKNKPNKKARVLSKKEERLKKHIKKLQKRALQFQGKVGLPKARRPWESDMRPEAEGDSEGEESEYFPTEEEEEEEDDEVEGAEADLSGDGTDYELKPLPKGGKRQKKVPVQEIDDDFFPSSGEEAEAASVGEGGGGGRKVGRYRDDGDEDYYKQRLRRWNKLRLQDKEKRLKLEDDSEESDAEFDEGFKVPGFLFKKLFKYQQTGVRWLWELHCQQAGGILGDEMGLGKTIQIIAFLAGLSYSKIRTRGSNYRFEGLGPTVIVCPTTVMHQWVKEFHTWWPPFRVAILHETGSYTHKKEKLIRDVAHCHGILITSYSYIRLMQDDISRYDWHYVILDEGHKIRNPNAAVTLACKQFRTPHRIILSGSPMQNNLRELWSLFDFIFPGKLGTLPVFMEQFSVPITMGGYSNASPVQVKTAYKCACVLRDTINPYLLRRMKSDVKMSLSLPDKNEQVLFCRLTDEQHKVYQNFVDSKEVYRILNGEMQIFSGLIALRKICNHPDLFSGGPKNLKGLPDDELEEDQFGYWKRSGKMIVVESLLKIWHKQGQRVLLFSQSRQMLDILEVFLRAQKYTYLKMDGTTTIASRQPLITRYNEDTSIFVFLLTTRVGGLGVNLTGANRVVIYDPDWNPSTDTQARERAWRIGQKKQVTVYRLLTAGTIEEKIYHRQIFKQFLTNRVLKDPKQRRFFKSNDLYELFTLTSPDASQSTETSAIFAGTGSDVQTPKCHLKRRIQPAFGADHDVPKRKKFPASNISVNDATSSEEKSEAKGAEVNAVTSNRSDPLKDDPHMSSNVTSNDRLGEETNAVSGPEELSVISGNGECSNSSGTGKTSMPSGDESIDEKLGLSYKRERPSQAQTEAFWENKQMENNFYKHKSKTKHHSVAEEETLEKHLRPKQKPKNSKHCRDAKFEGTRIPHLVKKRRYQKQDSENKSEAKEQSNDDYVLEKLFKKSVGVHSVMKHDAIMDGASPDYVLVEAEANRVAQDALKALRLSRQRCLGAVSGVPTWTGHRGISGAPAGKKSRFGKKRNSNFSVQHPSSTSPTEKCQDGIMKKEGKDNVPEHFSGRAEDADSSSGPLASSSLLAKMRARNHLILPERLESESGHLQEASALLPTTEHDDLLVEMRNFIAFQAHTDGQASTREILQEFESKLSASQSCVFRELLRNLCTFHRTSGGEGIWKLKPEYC
Chain of UniProt O60231 (O60231 whole entry, looked up): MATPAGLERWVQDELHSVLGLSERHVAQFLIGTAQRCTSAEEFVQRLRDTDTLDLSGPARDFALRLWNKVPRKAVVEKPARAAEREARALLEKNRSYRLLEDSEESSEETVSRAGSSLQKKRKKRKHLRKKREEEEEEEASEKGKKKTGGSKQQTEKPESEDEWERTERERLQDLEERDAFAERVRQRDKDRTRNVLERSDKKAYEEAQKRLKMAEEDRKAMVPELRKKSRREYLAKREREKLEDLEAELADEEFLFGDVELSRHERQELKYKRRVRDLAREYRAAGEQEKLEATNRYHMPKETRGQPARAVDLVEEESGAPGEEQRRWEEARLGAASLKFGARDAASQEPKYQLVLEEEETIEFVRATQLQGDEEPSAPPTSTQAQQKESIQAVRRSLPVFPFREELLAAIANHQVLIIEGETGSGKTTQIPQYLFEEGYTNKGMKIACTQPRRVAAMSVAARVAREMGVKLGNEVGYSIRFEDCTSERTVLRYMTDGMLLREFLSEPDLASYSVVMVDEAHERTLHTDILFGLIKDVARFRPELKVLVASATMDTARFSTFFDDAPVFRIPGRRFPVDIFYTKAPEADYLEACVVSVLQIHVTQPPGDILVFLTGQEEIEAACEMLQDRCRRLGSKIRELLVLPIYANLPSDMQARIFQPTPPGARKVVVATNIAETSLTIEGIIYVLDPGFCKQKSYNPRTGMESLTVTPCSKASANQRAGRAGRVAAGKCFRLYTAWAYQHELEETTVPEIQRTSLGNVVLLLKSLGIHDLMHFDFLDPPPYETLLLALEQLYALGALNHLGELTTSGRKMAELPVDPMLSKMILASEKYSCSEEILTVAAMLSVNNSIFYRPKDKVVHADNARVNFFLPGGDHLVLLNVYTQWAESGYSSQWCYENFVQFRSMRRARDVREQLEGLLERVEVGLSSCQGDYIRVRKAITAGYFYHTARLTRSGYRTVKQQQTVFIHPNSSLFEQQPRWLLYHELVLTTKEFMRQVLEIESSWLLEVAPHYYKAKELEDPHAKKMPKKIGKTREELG
Chain of UniProt Q16643 (Q16643 whole entry, looked up): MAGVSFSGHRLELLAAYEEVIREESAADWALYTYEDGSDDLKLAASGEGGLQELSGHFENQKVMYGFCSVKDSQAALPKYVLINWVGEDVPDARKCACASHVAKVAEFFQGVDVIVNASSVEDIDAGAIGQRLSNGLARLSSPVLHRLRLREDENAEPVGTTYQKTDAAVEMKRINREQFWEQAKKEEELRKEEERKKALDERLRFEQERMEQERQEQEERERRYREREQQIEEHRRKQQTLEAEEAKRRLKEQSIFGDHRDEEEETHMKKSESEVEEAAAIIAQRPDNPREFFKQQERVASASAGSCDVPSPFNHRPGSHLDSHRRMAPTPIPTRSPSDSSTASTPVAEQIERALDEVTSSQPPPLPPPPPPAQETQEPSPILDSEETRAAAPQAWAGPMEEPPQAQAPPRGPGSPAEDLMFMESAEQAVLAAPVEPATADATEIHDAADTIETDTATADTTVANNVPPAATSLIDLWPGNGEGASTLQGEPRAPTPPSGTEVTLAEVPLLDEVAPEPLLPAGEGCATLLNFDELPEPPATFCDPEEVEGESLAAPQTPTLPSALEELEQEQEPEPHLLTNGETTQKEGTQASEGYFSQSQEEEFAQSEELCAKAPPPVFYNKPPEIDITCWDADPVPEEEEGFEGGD
Chain of UniProt P49366 (P49366 whole entry, looked up): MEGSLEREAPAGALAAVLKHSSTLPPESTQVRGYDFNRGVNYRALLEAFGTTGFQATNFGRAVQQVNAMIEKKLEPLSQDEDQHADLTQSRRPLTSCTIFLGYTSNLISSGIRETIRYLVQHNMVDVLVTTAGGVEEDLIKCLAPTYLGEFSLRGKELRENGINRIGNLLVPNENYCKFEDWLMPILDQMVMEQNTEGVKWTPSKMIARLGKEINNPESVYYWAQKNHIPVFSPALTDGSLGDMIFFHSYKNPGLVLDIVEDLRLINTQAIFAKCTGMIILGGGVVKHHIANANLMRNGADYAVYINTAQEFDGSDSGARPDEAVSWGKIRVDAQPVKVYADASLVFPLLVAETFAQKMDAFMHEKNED
Chain of UniProt Q8IYI6 (Q8IYI6 whole entry, looked up): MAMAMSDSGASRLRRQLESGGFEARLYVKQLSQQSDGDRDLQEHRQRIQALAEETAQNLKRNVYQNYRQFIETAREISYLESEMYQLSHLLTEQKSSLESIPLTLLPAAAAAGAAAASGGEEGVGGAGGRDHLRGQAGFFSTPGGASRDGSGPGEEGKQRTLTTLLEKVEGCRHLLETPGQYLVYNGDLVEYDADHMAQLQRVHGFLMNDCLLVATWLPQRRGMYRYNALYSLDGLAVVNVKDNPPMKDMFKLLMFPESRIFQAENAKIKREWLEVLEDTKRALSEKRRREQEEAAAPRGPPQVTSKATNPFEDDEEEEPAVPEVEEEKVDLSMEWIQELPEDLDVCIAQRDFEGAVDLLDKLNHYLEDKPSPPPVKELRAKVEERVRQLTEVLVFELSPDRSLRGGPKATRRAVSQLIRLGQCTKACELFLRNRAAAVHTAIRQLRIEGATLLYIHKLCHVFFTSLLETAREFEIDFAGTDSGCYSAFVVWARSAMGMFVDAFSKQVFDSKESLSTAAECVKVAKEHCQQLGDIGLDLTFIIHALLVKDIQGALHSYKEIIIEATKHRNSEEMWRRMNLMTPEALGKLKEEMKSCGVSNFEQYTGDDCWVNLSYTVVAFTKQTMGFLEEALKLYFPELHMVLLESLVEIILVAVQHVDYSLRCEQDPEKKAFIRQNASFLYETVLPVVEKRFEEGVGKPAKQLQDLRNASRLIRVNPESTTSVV
Chain of UniProt Q14320 (Q14320 whole entry, looked up): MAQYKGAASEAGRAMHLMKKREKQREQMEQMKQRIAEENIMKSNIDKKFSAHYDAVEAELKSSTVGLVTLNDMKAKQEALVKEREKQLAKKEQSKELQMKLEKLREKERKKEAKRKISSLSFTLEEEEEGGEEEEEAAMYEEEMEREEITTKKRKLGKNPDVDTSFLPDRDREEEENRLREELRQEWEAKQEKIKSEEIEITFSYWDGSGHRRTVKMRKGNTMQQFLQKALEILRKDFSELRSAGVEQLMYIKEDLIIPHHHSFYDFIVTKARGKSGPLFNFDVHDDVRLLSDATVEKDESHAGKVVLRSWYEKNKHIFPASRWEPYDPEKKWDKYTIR
Chain of UniProt Q8NBA8 (Q8NBA8 whole entry, looked up): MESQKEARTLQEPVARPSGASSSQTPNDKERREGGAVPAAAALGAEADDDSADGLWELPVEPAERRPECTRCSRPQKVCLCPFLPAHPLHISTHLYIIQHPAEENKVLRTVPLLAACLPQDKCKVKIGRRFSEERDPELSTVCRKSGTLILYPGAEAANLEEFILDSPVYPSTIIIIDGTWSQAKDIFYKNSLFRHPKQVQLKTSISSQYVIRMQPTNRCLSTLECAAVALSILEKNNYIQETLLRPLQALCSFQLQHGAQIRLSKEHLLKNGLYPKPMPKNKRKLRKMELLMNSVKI

log2 fold change, inactive:
CTU1 (UniProt Q7Z7A3) -0.054
DNAJC1 (UniProt Q96KC8) -0.117
EIF4E isoform 2 (UniProt P06730) -0.016
DIP2A (UniProt Q14689) 0.003
DBN1 isoform 3 (UniProt Q16643) 0.151
EXOC6 (UniProt Q8TAG9) -0.084
EXTL2 (UniProt Q9UBQ6) 0.062
DDOST (UniProt P39656) 0.015
DDX39A (UniProt O00148) -0.142
ERCC6 (UniProt Q03468) -0.094
DYRK1A isoform 2 (UniProt Q13627) -0.042
DBR1 (UniProt Q9UK59) 0.006
EEF1G isoform 2 (UniProt P26641) 0.006
DHFR (UniProt P00374) -0.044
EFL1 (UniProt Q7Z2Z2) -0.069
FAM114A2 (UniProt Q9NRY5) -0.135
DNAAF2 (UniProt Q9NVR5) 0.013
EXOC8 (UniProt Q8IYI6) -0.128
DUS3L (UniProt Q96G46) -0.043
DHPS (UniProt P49366) -0.043
EDEM2 (UniProt Q9BV94) -0.009
DHX16 (UniProt O60231) -0.025
ERCC2 (UniProt P18074) 0.016
DHCR24 (UniProt Q15392) 0.041
DNM2 (UniProt P50570) -0.081
EHBP1L1 (UniProt Q8N3D4) -0.001
FAM118B (UniProt Q9BPY3) -0.199
EBNA1BP2 (UniProt Q99848) 0.124
CUTA isoform 2 (UniProt O60888) -0.104
EXOC1 (UniProt Q9NV70) -0.151
DFFB (UniProt O76075) -0.148
ELOVL1 (UniProt Q9BW60) -0.197
FAM3A (UniProt P98173) -0.028
DTWD2 (UniProt Q8NBA8) -0.07
DDB1 (UniProt Q16531) -0.008
E2F4 (UniProt Q16254) -0.072
DPH5 isoform 5 (UniProt Q9H2P9) -0.053
CTNNB1 (UniProt P35222) -0.056
FAM50A (UniProt Q14320) -0.027
